In the OligoGym collection:

These sequences were tested against FAM163B (assay: pooled miR-30 sensor sort-seq; sequence = guide strand). Details: shRNA.
Also: reference of the scale not given here.

Row | Sequence | sensor-assay potency score (higher = more potent)
1 | TTGTAGAGCACGCGCTCCCCGC | -1.32
2 | TCGCAGTGGGAGCAGCTGCGGC | -1.52
3 | TAGAGCACGCGCTCCCCGCCGT | -0.76
4 | TTCTTGCAGCAGTAGTACTGGA | -0.857
5 | TCTTGCAGCAGTAGTACTGGAG | -0.35
6 | TAGCACAGAACAGCGATGATGC | -0.556
7 | TTGCGGTTGGAGTGCAGCGGGG | -1.47
8 | TCCTGCAGGAAGAAGGTGGGGG | -0.682
9 | TCCGACTCGTCCTTCTTGCAGC | -1.44
10 | TTCTGGCTGAAGGAGGTGGAGG | -1.34
11 | TCCTCCGACTCGTCCTTCTTGC | -1.53
12 | TTGGTCAGCACCAGGTTGCGGT | -0.802

The sequences below were run against FAM164C in the same assay as above. Details: shRNA.

Row | Sequence | sensor-assay potency score (higher = more potent)
13 | TAGAGGTGGAAGACAGTTCTTG | -0.364
14 | TTCTTGATGGTCTTACACTTGG | -0.537
15 | TAATTTTCTGTAGCTCTCCGTT | -0.559
16 | TTTCTTTCTGCTTTGCATCAAA | -1.22
17 | ATCACTTTCTGGATCTTGCTGG | 0.553
18 | TTGATGGTCTTACACTTGGGAA | -1.53
19 | TTATCCAGAATCAACTCTTTGT | -0.353
20 | TTTACTGCTGAAGAGAAGCAGA | -0.62
21 | TAGCTCTGCAGGCAGATCTGGG | -1.11
22 | TTTGTTGCTCAAAAGCTGCTTC | 0.134
23 | TAGTCTTCGGATCTGCACCCAC | -0.402

The sequences below were run against FAM174A in the same assay as above. Details: shRNA.

Row | Sequence | sensor-assay potency score (higher = more potent)
24 | TAGTTCAGGCAGCAACAGCAGG | -1.17
25 | TATCTCCTAGTCTTTCGGTTTC | -1.02
26 | AAGTACACCAGCACCGCGCCGC | -0.391
27 | TGTTAGTGTCCAAAACTCCATA | -0.864
28 | TCTTCTTCTCATCCTGACCGTC | -0.459
29 | TGATCGTCCGTCTCAAGCCCGG | -1.42
30 | TAGTCTTTCGGTTTCTTCTTCT | 0.156
31 | TTCTAAAGGTGTCAATTCCATA | -1.28
32 | TTGGCATCAAACAACGTGTTGT | -0.0509
33 | ATATCTCCTAGTCTTTCGGTTT | -1.26
34 | TTCTTCTTCTCATCCTGACCGT | -0.117
35 | ATTTTCTATGTTAGTGTCCAAA | -1.74
